Where “and” joins values, the source holds several entries; their conditions need not be identical. Identical values can stand only once. ± gives the uncertainty stated by the source.

The subject of this assay is HEK293T-Rex ERSE-FLuc. The assay can be described thus: ERSE-FLuc reporter activation, triplicate confirmation, relative to 500 nM thapsigargin (% of thapsigargin); higher = stronger ATF6/ERSE reporter activation. The following applies: 6.8 µM; 18 h; screen: confirmation. The procedure: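 HEK293T-Rex cells stably expressing the ERSE-firefly luciferase (BiP promoter, ATF6-preferring) or XBP1-splicing Renilla luciferase (IRE1/XBP1s) reporter, 1536-well plates, compound at 6.8 µM for 18 hr at 37 °C; luminescence read […] and expressed as % activation = 100*(compound - median DMSO)/(median 500 nM thapsigargin - median DMSO). Primary screen was single-pass; confirmation screen in triplicate (mean ± SD).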
Take `O=c1cc(-c2ccc(O)c(O)c2)oc2cc(O)cc(O)c12`: the ERSE-FLuc reporter activation was 46 and 36.9.

In the case of `Cc1cc2nc(-c3ccc(SCC#N)nc3)[nH]c2cc1C`, the ERSE-FLuc reporter activation was determined as 26.8 ± 1.7.

As to `N#Cc1c(NC(=O)c2cnccn2)sc2c1CCCC2`, the ERSE-FLuc reporter activation came out at 40.2 ± 22. Under `Nc1nc(Nc2ccccc2)cc(-c2ccccc2)n1` stands 33.8 ± 3.9.

`COc1cccc(C2=NOC(C(=O)Nc3cc(C)ccc3O)C2)c1` (stereo not given): the ERSE-FLuc reporter activation worked out at 30.3 ± 8.3. `O=C1N/C(=C\c2ccc(O)cc2)C(O)=C1C=NCc1ccccc1` displayed an ERSE-FLuc reporter activation of 27.6 ± 6.4.

Regarding `Cc1ccc(-c2csc(Nc3ccc(O)cc3)n2)cc1`, the ERSE-FLuc reporter activation is 26.7 ± 7.1. Then `O=C(NCCc1ccc(O)cc1)c1ccc2nc(-c3csc4ccccc34)sc2c1`, with 103 ± 23; and `Cc1ccc(O)c(-c2cc(-c3cccs3)[nH]n2)c1`, with 44.2 ± 7.9. Then `O=C(Nc1ccc2c(c1)OCCO2)C(=O)Nc1ccccc1Cl`, with 27 ± 5.6; and `Nc1ccc2nc(-c3ccc(Br)cc3)[nH]c2c1`, with 36.7 ± 10; and `O=C(NCCCn1ccnc1)c1cc(-c2cccs2)on1`, with 42.5 ± 6.9. Under `CCCCCCOc1ccc(/C(C)=N/NC2=NCCN2)cc1[N+](=O)[O-]` stands 31.3 ± 2.8.

On to `COc1ccc(/C=N/c2sc3c(c2C(N)=O)CCCC3)cc1`, for which the ERSE-FLuc reporter activation is 26.4 ± 4.8.

Compound `Cc1ccc(Nc2nc(N)c3ccccc3n2)cc1Cl` had an ERSE-FLuc reporter activation of 34.8 ± 5.8. `O=C(N/N=C\C(Br)=C\c1ccccc1)c1n[nH]c2c1CCCC2` registered an ERSE-FLuc reporter activation of 35 ± 4.1. As for `COC(=O)c1ccc(C(=O)Nc2ccccc2N)cc1`, the ERSE-FLuc reporter activation stood at 32.9 ± 4.2.

In the case of `Cc1ccc(O)c(-c2cc(-c3ccc(F)cc3)n[nH]2)c1`, the ERSE-FLuc reporter activation worked out at 25.5 ± 7.2. Under `CC(C)c1ccc(/C=N\NC(=O)c2ccccc2)cc1` stands 27.4 ± 3.1; under `O=c1[nH]c(/C=C2\C=Nc3ccccc32)c(O)n1-c1ccc(Cl)cc1`, 41.4 ± 5.5. Then `C(=C\c1ccccc1)/C=N/Nc1nc2ccccc2[nH]1`, with 27.2 ± 3.8; and `Oc1ccc(-c2cn3ccccc3n2)cc1O`, with 40 ± 5.6.

Take `CNC(=O)c1ccccc1Nc1cc(NC(=O)Cc2ccc(F)c(F)c2)ncc1C(F)(F)F`: the ERSE-FLuc reporter activation was 54.6 ± 9.

In turn, `Nc1ccc2nc(-c3ccccn3)[nH]c2c1` registered an ERSE-FLuc reporter activation of 26.8 ± 9.3. Then `N#CC1=C(N)Oc2c(ccc3ccccc23)C1c1ccsc1` (stereo not given), with 25.8 ± 2.7; and `OCCNc1nc(Nc2ccc(Cl)c(Cl)c2)nc2ccccc12`, with 87.6 ± 9.4; and `Oc1cccc(Nc2nc(-c3ccc(O)c(O)c3)cs2)c1`, with 26.1 ± 6.7. Under `Cc1ccc2c(N)c(C(=O)c3ccc4c(c3)OCO4)sc2n1` stands 35.9 ± 4.3; under `Cc1ccc(O)c(NC(=O)c2cc(CC(C)C)on2)c1`, 84.4 ± 15. Then `CCCCCCc1ccc(-c2ncc(N)cn2)cc1`, with 33.2 ± 4.7. The compound `O=C(COC(=O)c1cc(O)c(O)c(O)c1)Nc1ccc(Br)cc1F` gave an ERSE-FLuc reporter activation of 57.9 ± 11.

Take `COc1cccc(C(=O)/C=C/Nc2cc(C)ccc2O)c1`: the ERSE-FLuc reporter activation stood at 116 ± 7.9. In the case of `CCn1c(/C(C#N)=C/c2ccc(OC)cc2)nc2ccccc21`, the ERSE-FLuc reporter activation is 27.2 ± 7.1.

With `OCCNc1nc(Nc2ccc(Cl)cc2)nc2ccccc12`, the ERSE-FLuc reporter activation is 67.9 ± 10. Under `Cc1ccc(O)c(NC(=O)c2cc(-c3ccco3)on2)c1` stands 74.4 ± 8.9; under `CC(Oc1ccc(Cl)cc1Cl)C(=O)NNC(=O)c1ccc(O)c(O)c1` (stereo not given), 28.5 ± 5.5; under `COc1ccc(Nc2nccn3c(-c4ccsc4)cnc23)cn1`, 38.1 ± 6.9. Then `Nc1ccc(-c2nc3cc(N)c(Cl)cc3[nH]2)cc1`, with 32.5 ± 3.7; and `C=CCNC(=O)c1cc(-c2cccs2)on1`, with 72.1 ± 6. Then `COc1ccc(-c2csc(-c3ccc(O)cc3)n2)cc1`, with 29.4 ± 5.
